Experimental findings from PubChem BioAssay (NCI) are described below.

About 83,000 compounds went through this panel and 20% of them were active in at least one assay; those are over-represented in the sample as a whole.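 Percent growth is the endpoint: 0 to 100 indicates growth inhibition (40 means 60% inhibition), 0 means no net growth, and negative values indicate cell death.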 Calls of active or inactive are those of the source.

The subject of the experiment is SNB-75 CNS. Kind of experiment: NCI-60 one-dose screen, 48 h (100 = growth as untreated, 0 = no growth, -100 = all killed). Particulars: 10 µM unless noted. On the procedure:
Growth inhibition of the SNB-75 human tumor cell line is measured as a screen for anti-cancer activity. Cells are grown in 96 well plates and exposed to the test compound for 48 hours. Compounds are tested at a single concentration, which is 10^-5 M for most compounds. The reported endpoint is percent growth (GI% or GIPRCNT), where numbers from 0 - 100% represent growth inhibition, and numbers from -100% - 0 represent cell death. For example, a value of 40 represents 60% growth inhibition. A value of 0 means no net growth occurred over the course of the experiment. A value of -40 indicates 40% of cells at the beginning of the experiment died by the end of the experiment. A value of -100 means all cells are dead at the end of the experiment.
NCI-60 Human Tumor Cell Lines Screen was performed using the standard one-dose NCI protocol, which is described in more detail at https://dtp.cancer.gov/discovery_development/nci-60/default.htm.
Compounds with GIPRCNT values below 10 were considered active. Activity score was based on GIPRCNT using the following formula: […]
Score is 0 for GIPRCNT values of 100 or above, 50 for GIPRCNT values of 0, and 100 for GIPRCNT values of -100.
As for `CC1CC=CCC12C(=O)NC(=S)NC2=O` (stereo not given), the growth was 81.4% (inactive). With `COC[CH2][Hg][C]#[C][Hg][CH2]COC` the figure was 83% (inactive). The result for `c1ccc([As]=[As]c2ccccc2)cc1` (stereo not given) reads 14.3% (inactive). With `Cc1nnc([S-])s1.[Au+].c1ccc([PH+](c2ccccc2)c2ccccc2)cc1` the figure was -76.3% (active). `N#[N+]c1cnc([O-])[nH]c1=O`: the growth is 74.7% (inactive).

For the compound `C=CC(=O)NC(O)C(Cl)(Cl)Cl` (stereo not given), the growth is 100% (inactive). On to `CC12CCC(=O)C=C1C(O)CC1C2CCC2(C)C(O)CCC12` (stereo not given), for which the growth was 94.5% (inactive). With `COc1cc(N(CCCl)CCCl)ccc1C=Nc1ccccc1C(=O)O` the figure was 85.8% (inactive). With `COc1ccc(-c2ccc(OC)c(OC)c2OC)cc1` the figure was -11% (active). The result for `NC(=O)C(Cl)Cl` reads 96.4% (inactive); that for `COc1ccc(C(=O)c2ccc([As]=O)cc2)cc1` (stereo not given), -97% (active). As to `O=C(c1cccs1)C1NO[N+]([O-])=C1c1cccs1` (stereo not given), the growth was -11.5% (active).

Take `CC(=O)OC1CCC2(C)C(=CCC3C4CC(CN5CC5)C(=O)C4(C)CCC32)C1` (stereo not given): the growth is 93.9% (inactive).

In the case of `Oc1ccc2c3c1O[C@H]1c4[nH]c5ccccc5c4C[C@@]4(O)C(C2)N(CC2CC2)CC[C@]314`, the growth is 76.8% (inactive).

Turning to `O=c1cc[nH]c(=O)o1`, the growth was 84.7% (inactive).

As for `C[C@]12CC[C@@H]3C4=C(CC[C@H]3[C@@H]1CC[C@@H]2O)CC(=O)CC4`, the growth is 101% (inactive). The result for `CCCCCN(CCCCC)CC(O)c1ccc(C)c(Cl)c1` (stereo not given) reads 90.9% (inactive); that for `CCC[CH2][Sn]1([CH2]CCC)[O]C(=O)c2cccc([N+](=O)[O-])c2C(=O)[O]1`, -82.3% (active). As to `CCN1CC2(CN(CC)C1=S)C(=O)NC(=O)NC2=O`, the growth is 95.8% (inactive). As to `CC1(C)CC(=O)CC(C)(C)N1N=O`, the growth was 78.7% (inactive). The result for `Oc1ccc(O)c2c1C1(Cl)C(Cl)=C(Cl)C2(Cl)C1(Cl)Cl` reads 31.6% (inactive). For the compound `C#CC1(O)CCC2(C)C(CCC3C4CCC(=O)C4(C)CCC32)C1` (stereo not given), the growth is 84.4% (inactive). For `O=S(=O)(Cl)c1ccccc1` (tested in a mixture with another compound), the growth is 95.4% (inactive). Regarding `COc1ccc(C2=NN(c3ccccc3)C(c3sc(N(CCCl)CCCl)nc3Cl)C2)cc1` (stereo not given), the growth was 74.2% (inactive).

As to `CNc1ccc(C(=O)CC(O)CCC(C)C2OC(=O)CC(O)CC(=O)CC(O)CC(O)CC(O)CC(O)CC3(O)CC(O)C(C(=O)OC)C(CC(O[C@@H]4O[C@H](C)[C@@H](O)[C@H](N)[C@@H]4O)/C=C/C=C/C=C/C=C/C=C/C=C/C=C/C2C)O3)cc1` (stereo not given in full), the growth is 42.6% (inactive). Regarding `CN(Cc1cccnc1)N=O`, the growth was 85.1% (inactive). In the case of `CCCCCCCCCCCCOc1ccc(C(=O)Oc2ccc(CSP3(=O)OCC4OC(n5cnc6c(N)ncnc65)C(F)C4OP(=O)(O)OCC4OC(n5ccc(=O)[nH]c5=O)C(F)C4O3)cc2)cc1` (stereo not given), the growth is 107% (inactive). In the case of `COc1ccc(OC)c(/C=C(/C)[N+](=O)[O-])c1`, the growth was 77.2% (inactive). Regarding `C[CH2][Pb]([CH2]C)([CH2]C)[O]C(=O)COc1ccccc1`, the growth was 4.45% (active).

As to `CC(C)(O)/C=C/C(=O)[C@](C)(O)[C@H]1[C@H](O)C[C@@]2(C)[C@@H]3CC=C4[C@@H](C=C(O)C(=O)C4(C)C)[C@]3(C)C(=O)C[C@]12C`, the growth was -86.6% (active).

Turning to `CC1(C)CC2(CC(C)(C)c3cc(O)c(O)cc32)c2cc(O)c(O)cc21`, the growth is 81.2% (inactive). Consider `N#CC1=C(N)Oc2cc3c(cc2C1c1cccs1)OCO3` (stereo not given), for which the growth was -14.9% (active). The result for `CC1(CF)NC(=O)NC1=O` (stereo not given) reads 89.9% (inactive). The result for `O=C(O)C1(Br)CC12c1ccccc1-c1ccccc12` (stereo not given) reads 104% (inactive). With `Cc1cc(NC(=O)CCc2ccc(N3C(N)=NC(N)=NC3(C)C)cc2)ccc1S(=O)(=O)F` the figure was 52.5% (inactive). Take `COc1cc(/C=C\c2cc(OC)c(OC)c(OC)c2)cc(N/C=C\C(=O)c2ccc(OC(F)(F)F)cc2)c1OC`: the growth is -8.84% (active). With `CC(C)Nc1ccc(Nc2ccccc2)cc1` the figure was 29.8% (inactive); with `COc1cc(C2CC(=O)Nc3nc(N)[se]c32)cc(OC)c1OC` (stereo not given), 98.9% (inactive); with `O=C(CF)N(O)c1ccc(/C=C/c2ccccc2)cc1`, 70.9% (inactive). The result for `CC(C)OC(=S)[S-].[Au+].c1ccc([PH+](c2ccccc2)c2ccccc2)cc1` reads 18.5% (inactive).
